# Reference: article PMC7862700, “An all-to-all approach to the identification of sequence-specific readers for epigenetic DNA modifications on cytosine”
# Experiments:
# Assay in all cases: DAPPL (digital affinity profiling via proximity ligation, sequencing); 10 mM Tris-HCl pH 7.5, 50 mM NaCl, 1 mM DTT, 4% glycerol, room temperature, 30 min; GST-TFs on glutathione beads, 16-mer random dsDNA library, 0.1% formaldehyde crosslink after washing; high values mean tight binding
# [1] = molecular target: T1, FEV (Homo sapiens, UniProt Q99581 1-238); settings: protein: recombinant; tags: N-terminal GST; dsDNA, one strand shown
# T1 sequence: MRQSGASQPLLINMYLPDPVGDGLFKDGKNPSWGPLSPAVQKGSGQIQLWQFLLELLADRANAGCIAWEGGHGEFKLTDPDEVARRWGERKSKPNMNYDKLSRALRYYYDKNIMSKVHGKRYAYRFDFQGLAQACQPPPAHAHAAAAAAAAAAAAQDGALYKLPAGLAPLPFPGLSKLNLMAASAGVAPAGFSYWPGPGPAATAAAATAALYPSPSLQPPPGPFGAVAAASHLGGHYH
# Summary of the method: (§1)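 Binding signal is defined as a hexamer's read frequency for one factor over its frequency for the tag-only sample. To obtain reads, GST-fused human transcription factors were expressed in yeast, captured on glutathione beads, barcoded with DNA and pooled with that sample. Pools met 200 nmole of a 16-mer random double-stranded DNA library in Tris/NaCl/DTT/glycerol buffer for 30 min at room temperature before washing, 0.1% formaldehyde crosslinking, proximity ligation (BsaI/T4 ligase, 1 h, 37 °C), PCR and Illumina NextSeq500 sequencing.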
# [2] = molecular target: ETV5 (Homo sapiens, UniProt P41161 1-510); settings: protein: recombinant; tags: N-terminal GST; dsDNA, one strand shown
# ETV5, sequence (P41161 whole entry): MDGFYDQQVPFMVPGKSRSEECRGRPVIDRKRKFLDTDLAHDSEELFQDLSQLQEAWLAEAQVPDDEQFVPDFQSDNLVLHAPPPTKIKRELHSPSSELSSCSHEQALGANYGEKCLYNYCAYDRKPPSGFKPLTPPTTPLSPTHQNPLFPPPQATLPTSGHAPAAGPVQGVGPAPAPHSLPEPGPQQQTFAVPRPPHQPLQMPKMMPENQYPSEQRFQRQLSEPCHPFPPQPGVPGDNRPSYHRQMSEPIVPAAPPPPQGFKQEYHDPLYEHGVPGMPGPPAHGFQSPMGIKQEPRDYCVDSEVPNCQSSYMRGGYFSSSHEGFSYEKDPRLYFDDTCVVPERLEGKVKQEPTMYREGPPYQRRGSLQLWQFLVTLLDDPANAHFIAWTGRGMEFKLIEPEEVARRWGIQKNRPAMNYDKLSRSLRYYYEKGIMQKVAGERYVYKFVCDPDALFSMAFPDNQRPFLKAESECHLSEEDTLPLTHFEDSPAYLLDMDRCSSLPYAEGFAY
# Summary of the method: as §1
# [3] = molecular target: HSF1 (Homo sapiens, UniProt Q00613 1-529); settings: protein: recombinant; tags: N-terminal GST; chain copies: 3; dsDNA, one strand shown
# HSF1, sequence (Q00613 whole entry): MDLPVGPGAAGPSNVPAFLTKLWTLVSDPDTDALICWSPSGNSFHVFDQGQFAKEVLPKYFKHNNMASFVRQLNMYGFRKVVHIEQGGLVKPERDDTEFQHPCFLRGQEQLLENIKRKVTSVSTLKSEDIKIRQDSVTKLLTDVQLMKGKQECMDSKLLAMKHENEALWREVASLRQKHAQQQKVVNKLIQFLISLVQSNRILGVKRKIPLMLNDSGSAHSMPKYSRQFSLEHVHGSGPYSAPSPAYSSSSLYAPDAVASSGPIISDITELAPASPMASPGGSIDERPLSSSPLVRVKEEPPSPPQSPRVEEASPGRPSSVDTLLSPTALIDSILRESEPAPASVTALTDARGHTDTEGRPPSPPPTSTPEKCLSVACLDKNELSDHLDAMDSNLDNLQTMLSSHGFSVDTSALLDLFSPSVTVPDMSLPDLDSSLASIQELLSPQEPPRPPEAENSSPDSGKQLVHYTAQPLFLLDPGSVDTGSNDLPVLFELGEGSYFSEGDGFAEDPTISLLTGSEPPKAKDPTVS
# Summary of the method: as §1
# [4] = molecular target: T2, SPIC (Homo sapiens, UniProt Q8N5J4 1-248); settings: protein: recombinant; tags: N-terminal GST; dsDNA, one strand shown
# T2 sequence: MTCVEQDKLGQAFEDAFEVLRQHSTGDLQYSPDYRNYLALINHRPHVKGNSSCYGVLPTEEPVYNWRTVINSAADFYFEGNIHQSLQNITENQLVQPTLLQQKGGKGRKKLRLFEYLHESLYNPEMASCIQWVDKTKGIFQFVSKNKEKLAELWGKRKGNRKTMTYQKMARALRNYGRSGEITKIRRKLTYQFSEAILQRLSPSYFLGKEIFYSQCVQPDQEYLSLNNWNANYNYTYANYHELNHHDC
# Summary of the method: as §1
# [5] = molecular target: ELF4 (Homo sapiens, UniProt Q99607 1-663); settings: protein: recombinant; tags: N-terminal GST; dsDNA, one strand shown
# ELF4, sequence (Q99607 whole entry): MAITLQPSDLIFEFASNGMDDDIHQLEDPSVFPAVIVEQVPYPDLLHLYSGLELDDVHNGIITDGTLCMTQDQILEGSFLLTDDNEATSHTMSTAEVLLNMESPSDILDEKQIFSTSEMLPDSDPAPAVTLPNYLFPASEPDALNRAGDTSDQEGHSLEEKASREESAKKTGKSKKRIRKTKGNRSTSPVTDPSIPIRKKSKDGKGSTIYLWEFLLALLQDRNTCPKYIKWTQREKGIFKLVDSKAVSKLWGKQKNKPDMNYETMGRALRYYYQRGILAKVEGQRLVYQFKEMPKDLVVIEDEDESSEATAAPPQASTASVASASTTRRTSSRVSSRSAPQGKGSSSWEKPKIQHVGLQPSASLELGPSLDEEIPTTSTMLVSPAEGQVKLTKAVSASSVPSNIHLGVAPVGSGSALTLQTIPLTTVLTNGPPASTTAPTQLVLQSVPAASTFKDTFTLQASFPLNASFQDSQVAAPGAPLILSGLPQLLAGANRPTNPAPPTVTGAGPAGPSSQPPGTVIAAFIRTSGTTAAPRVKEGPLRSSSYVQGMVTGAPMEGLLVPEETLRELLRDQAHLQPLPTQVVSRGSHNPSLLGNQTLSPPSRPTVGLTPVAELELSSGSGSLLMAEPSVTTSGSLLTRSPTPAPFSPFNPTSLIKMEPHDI
# Summary of the method: as §1
# [6] = molecular target: T3, ELK4 (Homo sapiens, UniProt P28324-2 1-405); settings: protein: recombinant; tags: N-terminal GST; dsDNA, one strand shown
# T3 sequence: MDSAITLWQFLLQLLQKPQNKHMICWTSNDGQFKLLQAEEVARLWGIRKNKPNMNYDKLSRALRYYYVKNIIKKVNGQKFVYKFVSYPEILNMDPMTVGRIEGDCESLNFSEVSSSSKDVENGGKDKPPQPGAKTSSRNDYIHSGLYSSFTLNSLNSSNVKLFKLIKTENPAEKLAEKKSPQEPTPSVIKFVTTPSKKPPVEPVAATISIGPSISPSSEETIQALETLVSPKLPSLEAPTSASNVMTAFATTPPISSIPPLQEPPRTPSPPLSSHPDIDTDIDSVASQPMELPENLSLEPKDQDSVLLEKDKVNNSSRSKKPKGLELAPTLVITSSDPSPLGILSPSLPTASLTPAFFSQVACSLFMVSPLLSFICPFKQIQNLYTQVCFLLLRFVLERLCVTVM
# Summary of the method: as §1
# [7] = molecular target: T4, ETV2 (Homo sapiens, UniProt O00321 1-342); settings: protein: recombinant; tags: N-terminal GST; dsDNA, one strand shown
# T4 sequence: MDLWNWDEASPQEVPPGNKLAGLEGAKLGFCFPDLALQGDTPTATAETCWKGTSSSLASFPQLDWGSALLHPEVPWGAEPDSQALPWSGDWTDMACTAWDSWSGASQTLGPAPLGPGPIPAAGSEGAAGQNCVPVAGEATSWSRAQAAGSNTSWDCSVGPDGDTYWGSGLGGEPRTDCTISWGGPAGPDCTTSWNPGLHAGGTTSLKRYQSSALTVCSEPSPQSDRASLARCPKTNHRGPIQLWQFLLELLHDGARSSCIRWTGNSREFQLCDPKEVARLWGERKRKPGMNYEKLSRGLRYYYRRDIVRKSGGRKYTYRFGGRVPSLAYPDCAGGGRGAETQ
# Summary of the method: as §1
# [8] = molecular target: T5, ELF3 (Homo sapiens, UniProt P78545 1-371); settings: protein: recombinant; tags: N-terminal GST; dsDNA, one strand shown
# T5 sequence: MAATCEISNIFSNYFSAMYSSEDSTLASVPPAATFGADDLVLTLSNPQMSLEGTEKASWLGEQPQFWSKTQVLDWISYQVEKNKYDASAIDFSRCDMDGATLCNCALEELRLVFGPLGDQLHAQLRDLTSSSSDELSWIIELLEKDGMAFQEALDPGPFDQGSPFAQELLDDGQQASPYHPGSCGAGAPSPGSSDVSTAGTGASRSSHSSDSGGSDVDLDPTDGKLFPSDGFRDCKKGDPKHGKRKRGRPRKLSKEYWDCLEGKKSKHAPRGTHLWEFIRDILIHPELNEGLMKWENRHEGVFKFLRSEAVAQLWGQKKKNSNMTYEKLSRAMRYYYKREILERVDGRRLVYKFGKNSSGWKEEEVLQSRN
# Summary of the method: as §1
# [9] = molecular target: CRX (Homo sapiens, UniProt O43186 1-299); settings: protein: recombinant; tags: N-terminal GST; dsDNA, one strand shown
# CRX, sequence (O43186 whole entry): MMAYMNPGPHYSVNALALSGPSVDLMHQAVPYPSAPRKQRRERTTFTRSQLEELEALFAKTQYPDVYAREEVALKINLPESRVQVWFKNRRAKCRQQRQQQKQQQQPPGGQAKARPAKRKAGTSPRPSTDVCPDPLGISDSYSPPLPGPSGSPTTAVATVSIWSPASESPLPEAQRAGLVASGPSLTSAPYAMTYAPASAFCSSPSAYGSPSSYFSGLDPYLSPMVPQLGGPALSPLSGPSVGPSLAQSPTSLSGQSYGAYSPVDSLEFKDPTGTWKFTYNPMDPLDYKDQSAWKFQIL
# Summary of the method: as §1
# [10] = molecular target: ETV1 (Homo sapiens, UniProt P50549 1-477); settings: protein: recombinant; tags: N-terminal GST; dsDNA, one strand shown
# ETV1, sequence (P50549 whole entry): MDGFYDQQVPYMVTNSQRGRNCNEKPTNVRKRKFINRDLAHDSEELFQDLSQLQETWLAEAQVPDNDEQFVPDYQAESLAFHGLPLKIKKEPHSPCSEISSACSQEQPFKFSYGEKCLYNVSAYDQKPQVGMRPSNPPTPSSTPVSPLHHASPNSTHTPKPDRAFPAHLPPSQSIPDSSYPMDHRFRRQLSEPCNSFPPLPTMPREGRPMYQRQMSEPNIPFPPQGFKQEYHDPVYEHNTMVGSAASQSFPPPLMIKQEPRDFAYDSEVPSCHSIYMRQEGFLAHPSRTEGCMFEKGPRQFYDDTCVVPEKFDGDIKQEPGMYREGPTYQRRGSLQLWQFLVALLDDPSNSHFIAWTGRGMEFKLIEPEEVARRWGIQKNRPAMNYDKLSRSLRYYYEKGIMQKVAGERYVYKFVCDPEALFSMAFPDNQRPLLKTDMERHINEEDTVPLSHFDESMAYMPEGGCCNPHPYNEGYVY
# Summary of the method: as §1
# [11] = molecular target: T6, ERF (Homo sapiens, UniProt P50548 1-548); settings: protein: recombinant; tags: N-terminal GST; dsDNA, one strand shown
# T6 sequence: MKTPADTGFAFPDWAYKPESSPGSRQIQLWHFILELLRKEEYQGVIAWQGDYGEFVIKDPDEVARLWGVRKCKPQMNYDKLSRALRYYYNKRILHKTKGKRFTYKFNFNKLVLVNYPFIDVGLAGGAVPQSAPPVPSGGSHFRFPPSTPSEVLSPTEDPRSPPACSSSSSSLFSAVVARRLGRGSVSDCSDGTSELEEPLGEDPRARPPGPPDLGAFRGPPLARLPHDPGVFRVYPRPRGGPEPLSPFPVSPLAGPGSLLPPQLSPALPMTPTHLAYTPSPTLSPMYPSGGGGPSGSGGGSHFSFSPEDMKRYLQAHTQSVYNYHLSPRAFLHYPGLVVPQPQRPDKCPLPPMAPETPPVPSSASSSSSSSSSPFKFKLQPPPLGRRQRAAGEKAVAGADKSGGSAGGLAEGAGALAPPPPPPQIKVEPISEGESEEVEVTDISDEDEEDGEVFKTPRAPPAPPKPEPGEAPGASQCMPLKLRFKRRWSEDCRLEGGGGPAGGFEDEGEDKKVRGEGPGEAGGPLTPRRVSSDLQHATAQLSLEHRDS
# Summary of the method: as §1
# [12] = molecular target: T7, ETV3L (Homo sapiens, UniProt Q6ZN32 1-361); settings: protein: recombinant; tags: N-terminal GST; dsDNA, one strand shown
# T7 sequence: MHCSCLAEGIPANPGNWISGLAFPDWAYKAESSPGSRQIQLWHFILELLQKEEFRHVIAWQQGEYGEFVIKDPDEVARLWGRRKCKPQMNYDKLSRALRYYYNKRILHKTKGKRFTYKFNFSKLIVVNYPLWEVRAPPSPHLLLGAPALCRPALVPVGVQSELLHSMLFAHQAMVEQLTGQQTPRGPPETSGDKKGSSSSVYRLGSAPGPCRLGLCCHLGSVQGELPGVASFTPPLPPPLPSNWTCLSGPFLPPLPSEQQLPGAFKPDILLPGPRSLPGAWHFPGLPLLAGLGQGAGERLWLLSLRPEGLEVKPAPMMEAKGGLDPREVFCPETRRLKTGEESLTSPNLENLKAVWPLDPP
# Summary of the method: as §1
# [13] = molecular target: T8, ETS2 (Homo sapiens, UniProt P15036 1-469); settings: protein: recombinant; tags: N-terminal GST; dsDNA, one strand shown
# T8 sequence: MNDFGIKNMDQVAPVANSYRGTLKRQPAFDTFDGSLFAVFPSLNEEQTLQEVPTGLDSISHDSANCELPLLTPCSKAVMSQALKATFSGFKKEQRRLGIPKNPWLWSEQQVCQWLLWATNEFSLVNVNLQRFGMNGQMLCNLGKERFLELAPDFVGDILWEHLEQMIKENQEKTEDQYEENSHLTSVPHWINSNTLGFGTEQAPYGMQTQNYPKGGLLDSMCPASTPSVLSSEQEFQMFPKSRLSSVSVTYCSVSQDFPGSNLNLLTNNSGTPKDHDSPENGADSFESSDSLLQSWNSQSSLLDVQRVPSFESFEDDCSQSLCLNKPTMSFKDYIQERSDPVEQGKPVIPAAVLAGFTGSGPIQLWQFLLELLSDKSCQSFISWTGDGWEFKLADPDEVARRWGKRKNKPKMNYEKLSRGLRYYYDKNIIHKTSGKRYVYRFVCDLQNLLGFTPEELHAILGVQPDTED
# Summary of the method: as §1
# [14] = molecular target: T9, SPDEF (Homo sapiens, UniProt O95238 1-335); settings: protein: recombinant; tags: N-terminal GST; dsDNA, one strand shown
# T9 sequence: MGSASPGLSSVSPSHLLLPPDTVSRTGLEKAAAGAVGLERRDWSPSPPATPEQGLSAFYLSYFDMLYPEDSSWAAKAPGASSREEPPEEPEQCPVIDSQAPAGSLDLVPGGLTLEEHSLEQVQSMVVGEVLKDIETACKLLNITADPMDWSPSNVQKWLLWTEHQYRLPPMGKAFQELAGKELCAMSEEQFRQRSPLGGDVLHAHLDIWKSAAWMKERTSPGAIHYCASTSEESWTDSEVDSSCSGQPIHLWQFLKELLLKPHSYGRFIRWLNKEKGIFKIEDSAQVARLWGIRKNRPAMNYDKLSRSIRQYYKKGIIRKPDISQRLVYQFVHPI
# Summary of the method: as §1
# [15] = molecular target: T10, ETV7 (Homo sapiens, UniProt Q9Y603 1-341); settings: protein: recombinant; tags: N-terminal GST; dsDNA, one strand shown
# T10 sequence: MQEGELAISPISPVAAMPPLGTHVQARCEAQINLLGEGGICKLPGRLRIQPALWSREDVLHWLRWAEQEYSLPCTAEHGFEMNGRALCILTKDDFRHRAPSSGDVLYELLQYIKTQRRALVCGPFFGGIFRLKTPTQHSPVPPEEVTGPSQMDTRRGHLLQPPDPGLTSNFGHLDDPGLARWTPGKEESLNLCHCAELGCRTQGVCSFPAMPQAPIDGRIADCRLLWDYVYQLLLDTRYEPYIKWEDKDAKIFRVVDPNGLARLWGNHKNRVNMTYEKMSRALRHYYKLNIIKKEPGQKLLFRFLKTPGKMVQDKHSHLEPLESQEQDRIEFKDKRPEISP
# Summary of the method: as §1
# [16] = molecular target: T11, ELF5 (Homo sapiens, UniProt Q9UKW6-2 1-255); settings: protein: recombinant; tags: N-terminal GST; dsDNA, one strand shown
# T11 sequence: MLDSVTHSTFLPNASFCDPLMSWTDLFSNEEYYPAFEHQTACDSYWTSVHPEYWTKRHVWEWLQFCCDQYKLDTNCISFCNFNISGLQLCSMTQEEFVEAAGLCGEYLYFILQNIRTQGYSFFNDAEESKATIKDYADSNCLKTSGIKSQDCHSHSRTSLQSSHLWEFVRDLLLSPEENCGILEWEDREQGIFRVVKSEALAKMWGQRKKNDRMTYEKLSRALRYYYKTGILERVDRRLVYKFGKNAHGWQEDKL
# Summary of the method: as §1
# [17] = molecular target: T12, ETV3 (Homo sapiens, UniProt P41162-2 1-143); settings: protein: recombinant; tags: N-terminal GST; dsDNA, one strand shown
# T12 sequence: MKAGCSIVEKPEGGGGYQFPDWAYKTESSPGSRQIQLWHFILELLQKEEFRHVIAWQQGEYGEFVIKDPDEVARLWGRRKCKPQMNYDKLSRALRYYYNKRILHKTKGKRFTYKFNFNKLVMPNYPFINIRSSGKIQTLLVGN
# Summary of the method: as §1
# [18] = molecular target: ETV6 (Homo sapiens, UniProt P41212 1-452); settings: protein: recombinant; tags: N-terminal GST; dsDNA, one strand shown
# ETV6, sequence (P41212 whole entry): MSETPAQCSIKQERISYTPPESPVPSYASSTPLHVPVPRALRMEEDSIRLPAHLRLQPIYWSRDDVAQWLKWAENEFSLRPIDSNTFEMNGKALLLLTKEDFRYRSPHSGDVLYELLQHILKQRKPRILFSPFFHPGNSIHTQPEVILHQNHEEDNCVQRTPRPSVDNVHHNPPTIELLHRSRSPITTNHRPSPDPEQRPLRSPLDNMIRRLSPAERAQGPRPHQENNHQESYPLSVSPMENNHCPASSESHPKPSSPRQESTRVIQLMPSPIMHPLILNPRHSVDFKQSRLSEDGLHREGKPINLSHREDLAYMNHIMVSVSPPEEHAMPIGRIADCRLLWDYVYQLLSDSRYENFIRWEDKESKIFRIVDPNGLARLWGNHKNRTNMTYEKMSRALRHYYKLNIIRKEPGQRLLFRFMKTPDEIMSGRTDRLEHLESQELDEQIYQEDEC
# Summary of the method: as §1
sequence,measurement,setting,value
AAAGCA,binding signal,[1],"1.07 fold enrichment (6-mer frequency, TF over GST control)"
same,binding signal,[2],"1.06 fold enrichment (6-mer frequency, TF over GST control)"
same,binding signal,[3],"1.04 fold enrichment (6-mer frequency, TF over GST control)"
same,binding signal,[4],"1.01 fold enrichment (6-mer frequency, TF over GST control)"
same,binding signal,[5],"1.09 fold enrichment (6-mer frequency, TF over GST control)"
same,binding signal,[6],"1.14 fold enrichment (6-mer frequency, TF over GST control)"
same,binding signal,[7],"1.11 fold enrichment (6-mer frequency, TF over GST control)"
same,binding signal,[8],"1.02 fold enrichment (6-mer frequency, TF over GST control)"
same,binding signal,[9],"1.06 fold enrichment (6-mer frequency, TF over GST control)"
same,binding signal,[10],"1.06 fold enrichment (6-mer frequency, TF over GST control)"
same,binding signal,[11],"1.1 fold enrichment (6-mer frequency, TF over GST control)"
same,binding signal,[12],"1.1 fold enrichment (6-mer frequency, TF over GST control)"
same,binding signal,[13],"1.05 fold enrichment (6-mer frequency, TF over GST control)"
same,binding signal,[14],"1.06 fold enrichment (6-mer frequency, TF over GST control)"
same,binding signal,[15],"1.15 fold enrichment (6-mer frequency, TF over GST control)"
same,binding signal,[16],"1.07 fold enrichment (6-mer frequency, TF over GST control)"
same,binding signal,[17],"1.07 fold enrichment (6-mer frequency, TF over GST control)"
same,binding signal,[18],"1.05 fold enrichment (6-mer frequency, TF over GST control)"
